Laboratory results reported in PubChem BioAssay AID1159580 (chemical genetic matrix, 2015).
Screen size: about 5,500 compounds; about 2,000 (36%) were called active. Not shown: some 18% with an inconclusive outcome. No stated cut-off is given here; in the data, active means normalized growth mostly below about 0.91 (no sharp cut-off); inconclusive means no clear call, values can overlap the other calls; inactive means mostly above about 0.92. The list shows a part of the results.

Assay: chemical genetic growth profiling, strain panel (AID 1159580);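 further: tested at 20 µM; growth read once vehicle control cultures reached saturation at 30 °C; 1 = growth at the plate median or of vehicle wells; lower values mean less growth of the strain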
Details: growth OD
[1] = S. cerevisiae deletion strains, locus YDL101C, strain DUN1, active compounds read low
[2] = S. cerevisiae deletion strains, locus YHR030C, strain SLT2, active compounds read low

Measured: normalized growth

O=C1CSC(=Nc2cc(Cl)cc(Cl)c2)N1Cc1cccnc1
inactive: S. cerevisiae deletion strains, locus YAR019C, strain CDC15, active compounds read low 0.997 | S. cerevisiae deletion strains, locus YBL105C, strain PKC1, active compounds read low 0.989 | S. cerevisiae deletion strains, locus YBR135W, strain CKS1, active compounds read low 0.995 | S. cerevisiae deletion strains, locus YBR136W, strain MEC1, active compounds read low 0.986 | S. cerevisiae deletion strains, locus YBR160W, strain CDC28, active compounds read low 0.992 | S. cerevisiae deletion strains, locus YDL017W, strain CDC7, active compounds read low 0.991 | S. cerevisiae deletion strains, locus YDL028C, strain MPS1, active compounds read low 0.994 | [1] 0.988 | S. cerevisiae deletion strains, locus YDL108W, strain KIN28, active compounds read low 0.97 | S. cerevisiae deletion strains, locus YDL132W, strain cdc53, active compounds read low 0.997 | S. cerevisiae deletion strains, locus YDL214C, strain PRR2, active compounds read low 0.924 | S. cerevisiae deletion strains, locus YDR052C, strain DBF4, active compounds read low 0.995 | S. cerevisiae deletion strains, locus YDR054C, strain cdc34, active compounds read low 0.983 | S. cerevisiae deletion strains, locus YDR226W, strain ADK1, active compounds read low 0.996 | S. cerevisiae deletion strains, locus YDR477W, strain SNF1, active compounds read low 0.947 | S. cerevisiae deletion strains, locus YER123W, strain YCK3, active compounds read low 0.887 | S. cerevisiae deletion strains, locus YER133W, strain GLC7, active compounds read low 0.927 | S. cerevisiae deletion strains, locus YFL009W, strain cdc4, active compounds read low 0.986 | S. cerevisiae deletion strains, locus YFL029C, strain CAK1, active compounds read low 0.994 | S. cerevisiae deletion strains, locus YFR003C, strain YPI1, active compounds read low 0.991 | S. cerevisiae deletion strains, locus YFR019W, strain FAB1, active compounds read low 0.944 | S. cerevisiae deletion strains, locus YFR028C, strain CDC14, active compounds read low 0.994 | S. cerevisiae deletion strains, locus YGR040W, strain KSS1, active compounds read low 0.937 | S. cerevisiae deletion strains, locus YGR052W, strain FMP48, active compounds read low 1.03 | S. cerevisiae deletion strains, locus YGR092W, strain DBF2, active compounds read low 0.947 | [2] 1.14 | S. cerevisiae deletion strains, locus YHR079C, strain IRE1, active compounds read low 1.05 | S. cerevisiae deletion strains, locus YHR082C, strain KSP1, active compounds read low 1.01 | S. cerevisiae deletion strains, locus YHR205W, strain SCH9, active compounds read low 0.958 | S. cerevisiae deletion strains, locus YIL147C, strain SLN1, active compounds read low 0.986 | S. cerevisiae deletion strains, locus YJL095W, strain BCK1, active compounds read low 1.03 | S. cerevisiae deletion strains, locus YJL128C, strain PBS2, active compounds read low 0.974 | S. cerevisiae deletion strains, locus YJL157C, strain FAR1, active compounds read low 0.931 | S. cerevisiae deletion strains, locus YJR016C, strain ILV3, active compounds read low 0.996 | S. cerevisiae deletion strains, locus YJR066W, strain TOR1 (second series), active compounds read low 0.912 | S. cerevisiae deletion strains, locus YJR066W, strain TOR1, active compounds read low 1.02 | S. cerevisiae deletion strains, locus YKL048C, strain ELM1, active compounds read low 0.974 | S. cerevisiae deletion strains, locus YKL067W, strain YNK1, active compounds read low 0.948 | S. cerevisiae deletion strains, locus YKL101W, strain HSL1, active compounds read low 0.958 | S. cerevisiae deletion strains, locus YKL193C, strain SDS22, active compounds read low 0.999 | S. cerevisiae deletion strains, locus YKL203C, strain TOR2, active compounds read low 1.02 | S. cerevisiae deletion strains, locus YLR113W, strain HOG1, active compounds read low 0.968 | S. cerevisiae deletion strains, locus YLR133W, strain CKI1, active compounds read low 0.955 | S. cerevisiae deletion strains, locus YLR403W, strain SFP1, active compounds read low 0.957 | S. cerevisiae deletion strains, locus YML070W, strain DAK1, active compounds read low 0.918 | S. cerevisiae deletion strains, locus YMR001C, strain CDC5, active compounds read low 0.996 | S. cerevisiae deletion strains, locus YMR205C, strain PFK2 (second series), active compounds read low 0.938 | S. cerevisiae deletion strains, locus YMR277W, strain FCP1, active compounds read low 0.996 | S. cerevisiae deletion strains, locus YNL006W, strain LST8, active compounds read low 0.994 | S. cerevisiae deletion strains, locus YNL020C, strain ARK1, active compounds read low 0.945 | S. cerevisiae deletion strains, locus YNL161W, strain CBK1, active compounds read low 0.996 | S. cerevisiae deletion strains, locus YNL183C, strain NPR1, active compounds read low 1.03 | S. cerevisiae deletion strains, locus YNL207W, strain RIO2, active compounds read low 0.993 | S. cerevisiae deletion strains, locus YNL222W, strain SSU72, active compounds read low 1 | S. cerevisiae deletion strains, locus YNL307C, strain MCK1 (second series), active compounds read low 0.952 | S. cerevisiae deletion strains, locus YOL078W, strain AVO1, active compounds read low 0.998 | S. cerevisiae deletion strains, locus YOL136C, strain PFK27, active compounds read low 0.927 | S. cerevisiae deletion strains, locus YOR061W, strain CKA2, active compounds read low 0.927 | S. cerevisiae deletion strains, locus YOR119C, strain RIO1, active compounds read low 0.981 | S. cerevisiae deletion strains, locus YOR231W, strain MKK1, active compounds read low 1.02 | S. cerevisiae deletion strains, locus YOR329C, strain SCD5, active compounds read low 0.994 | S. cerevisiae deletion strains, locus YPL031C, strain PHO85, active compounds read low 0.949 | S. cerevisiae deletion strains, locus YPL153C, strain RAD53, active compounds read low 0.923 | S. cerevisiae deletion strains, locus YPL204W, strain HRR25, active compounds read low 0.944 | S. cerevisiae deletion strains, locus YPL209C, strain IPL1, active compounds read low 0.991 | S. cerevisiae deletion strains, locus YPL256C, strain CLN2, active compounds read low 1.04 | S. cerevisiae deletion strains, locus YPR025C, strain CCL1, active compounds read low 0.992 | S. cerevisiae deletion strains, locus YPR106W, strain ISR1, active compounds read low 0.998 | S. cerevisiae deletion strains, locus YPR111W, strain DBF20, active compounds read low 0.99 | S. cerevisiae deletion strains, strain NNK1, active compounds read low 0.991 | S. cerevisiae deletion strains, strain TSCII, active compounds read low 0.997

COc1ccccc1N=C1SCC(=O)N1Cc1ccco1
inactive: S. cerevisiae deletion strains, locus YAL013W, strain DEP1, active compounds read low 0.993 | S. cerevisiae deletion strains, locus YBR229C, strain ROT2, active compounds read low 0.99 | [1] 0.983 | S. cerevisiae deletion strains, locus YDR150W, strain NUM1, active compounds read low 0.9 | S. cerevisiae deletion strains, locus YEL061C, strain CIN8, active compounds read low 0.989 | S. cerevisiae deletion strains, locus YGR078C, strain PAC10, active compounds read low 0.981 | S. cerevisiae deletion strains, locus YGR229C, strain SMI1, active compounds read low 1 | [2] 0.956 | S. cerevisiae deletion strains, locus YHR087W, strain rtc3, active compounds read low 0.989 | S. cerevisiae deletion strains, locus YJR043C, strain POL32, active compounds read low 0.977 | S. cerevisiae deletion strains, locus YJR075W, strain HOC1, active compounds read low 0.978 | S. cerevisiae deletion strains, locus YKL190W, strain CNB1, active compounds read low 0.997 | S. cerevisiae deletion strains, locus YLR039C, strain RIC1, active compounds read low 0.989 | S. cerevisiae deletion strains, locus YLR058C, strain SHM2 (second series), active compounds read low 0.99 | S. cerevisiae deletion strains, locus YLR085C, strain ARP6, active compounds read low 0.968 | S. cerevisiae deletion strains, locus YLR262C, strain YPT6, active compounds read low 0.998 | S. cerevisiae deletion strains, locus YML094W, strain GIM5, active compounds read low 0.972 | S. cerevisiae deletion strains, locus YMR219W, strain ESC1, active compounds read low 0.989 | S. cerevisiae deletion strains, locus YMR263W, strain SAP30, active compounds read low 0.987 | S. cerevisiae deletion strains, locus YNL153C, strain GIM3, active compounds read low 0.987 | S. cerevisiae deletion strains, locus YNL298W, strain CLA4 (second series), active compounds read low 0.997 | S. cerevisiae deletion strains, locus YNL322C, strain KRE1, active compounds read low 0.985 | S. cerevisiae deletion strains, locus YNR030W, strain Alg12, active compounds read low 0.998 | S. cerevisiae deletion strains, locus YOL006C, strain TOP1, active compounds read low 0.951 | S. cerevisiae deletion strains, locus YPL055C, strain LGE1, active compounds read low 0.969 | S. cerevisiae deletion strains, locus YPL241C, strain CIN2, active compounds read low 1.01 | S. cerevisiae deletion strains, locus YPR135W, strain CTF4, active compounds read low 0.939 | S. cerevisiae strains, strain wild type, active compounds read low 1
